# TbREL1 inh: TbREL1 inhibition, primary screen; TbREL1 RNA ligation, FRET fluorescence; inhibition, % at 9.66 µM; P86926; 89,000 tested, 0.49% active;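 active = inhibition above the mean inhibition across all screened compounds plus 3 SD, cut at about 11% in these data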;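 note: 0% = plate median of test wells and 100% = NSC42067 control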
# Target sequence (P86926 whole entry, looked up): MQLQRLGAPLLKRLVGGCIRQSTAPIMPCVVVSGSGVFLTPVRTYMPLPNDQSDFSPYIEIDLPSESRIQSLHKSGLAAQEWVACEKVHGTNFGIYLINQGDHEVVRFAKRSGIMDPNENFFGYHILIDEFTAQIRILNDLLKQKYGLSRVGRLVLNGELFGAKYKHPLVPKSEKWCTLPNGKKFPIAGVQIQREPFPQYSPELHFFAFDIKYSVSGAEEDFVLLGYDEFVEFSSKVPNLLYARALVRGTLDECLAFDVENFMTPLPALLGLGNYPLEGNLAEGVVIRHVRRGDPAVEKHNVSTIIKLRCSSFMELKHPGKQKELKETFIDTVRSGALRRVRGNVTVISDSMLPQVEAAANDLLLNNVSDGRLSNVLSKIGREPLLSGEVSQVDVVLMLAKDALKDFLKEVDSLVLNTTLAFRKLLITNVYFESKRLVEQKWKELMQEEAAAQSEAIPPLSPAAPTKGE
# TbREL1 confirm: TbREL1 inhibition, confirmation. shares compounds with TbREL1 inh. TbREL1 RNA ligation, FRET fluorescence. inhibition, % at 9.66 µM. 390 tested, 37% active;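 active = mean inhibition across replicates above a set limit taken from the earlier primary screen, cut at about 11% in these data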;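 note: 0% = REL1 with substrate and DMSO and 100% = REL1 plus control inhibitor NSC42067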
# * hit, by the source's call. The sample as a whole holds a higher share of hits than the screen did.
SMILES,TbREL1 inh,others
Cc1nc2ccccn2c1C(O)(c1ccccc1)c1ccccc1,9,
COc1cccc(CNC(=O)C2CCN(c3nc(OC)nc(OC)n3)CC2)c1,0,
CCOC(=O)c1ccc(CC(=O)c2ccc(O)c(O)c2O)o1,35*,TbREL1 confirm=84*
CCCSc1nnc(NC(=O)CSc2sc3c(O)cc(=O)[nH]c3c2C#N)s1,27*,TbREL1 confirm=16*
Cc1ccc(S(=O)(=O)N2c3ccccc3C[C@H]2CCC(=O)c2ccccc2)cc1,1,
CC(=O)Nc1sc2c(c1-c1nc3ccccc3s1)CNC2,1,
CCCCN1C(Nc2ccccc2)=NC[C@@H]1Cc1ccccc1,2,
O=C(OCC#CCSc1nnc(-c2ccccc2F)o1)c1ccc(F)cc1,-5,
CCOC(=O)C1CCN(C(=O)C(C)(C)NC(=O)Nc2ccc(N(C)C)cc2)CC1,4,
Cc1ccc(S(=O)(=O)NC[C@@H]2C[C@H](c3ccccc3)ON2S(=O)(=O)c2ccc(C)cc2)cc1,2,
COC(=O)[C@]12C[C@H](CC(=O)NCCC(C)C)C(=O)N(Cc3ccc(Cl)cc3Cl)C1=C[C@H](C1CCCC1)O[C@@H]2C,-3,
NC(N)=N/N=C/c1ccc(OCc2ccccc2)c(OCc2ccccc2)c1,12*,TbREL1 confirm=10
COC(=O)C(CN)CN1C(=O)c2ccccc2C1=O (stereo not drawn),0,
CCc1noc(C)c1C(=O)N1CCN(CC(=O)OC)CC1,-1,
COCCNC[C@@]12CO[C@H](c3ccc(Cl)cc3)N1[C@@H](c1ccc(Cl)cc1)SC2,-4,
COc1cc(/C=N/O)ccc1OCc1ccc(C(=O)O)cc1,1,
Cc1cc(OCCOCCNCc2ccccc2)ccc1C(C)C,19*,TbREL1 confirm=9
Cc1occc1C(=O)N/N=C/c1ccc[nH]1,0,
CCC[C@H]1[C@@H](NC(=S)Nc2ccccc2Cl)CC[C@@]23CCCN2C(=O)CCC[C@@H]13,-2,
O=C(NCc1ccc(C(F)(F)F)cc1)O[C@H]1CC[C@@]23CCCN2C(=O)CCC[C@H]3C1,-4,
CCCCC[C@H](C)N1C[C@H](COCc2ccccc2)Oc2cc(N3CC[C@H](N(C)C)C3)ccc2S1(=O)=O,2,
CC(=O)N1CCN(C(=O)CN2C(=O)CC(C)(C)S(=O)(=O)c3ccccc32)CC1,2,
C#CCOCCOCCOCCNc1nc(N2CCN(C(=O)[C@H](CCCCN)n3cc([C@@H](N)C(C)CC)nn3)CC2)nc(N2CCN(C(=O)[C@H](CCCCN)n3cc([C@@H](N)C(C)CC)nn3)CC2)n1 (stereo partly drawn),16*,TbREL1 confirm=17*
COc1ccccc1-c1c(C)nn2c(N3CCC(C(N)=O)CC3)cc(C)nc12,4,
Cc1ccc(-c2cc(-c3nnc(SCc4cccc5ccccc45)n3N)[nH]n2)cc1,5,
SMILES,TbREL1 inh,others
CCCC[C@H](C(=O)N(CC)c1ccccc1)[C@@H](O)c1ccc(C(C)=O)cc1,4,
O=C(Nc1ccc(N2C(=O)[C@@H]3[C@H](C2=O)[C@@H]2C=C[C@H]3C2)c(Cl)c1)c1ccccn1,2,
C#CCOCCOCCOCCNc1nc(N2CCOCC2)nc(N2CCN(C(=O)CCCCCCCCCCNC(=O)[C@@H]([C@H](C)CC)n3cc(CCCCCN)nn3)CC2)n1,13*,
O=C(CSc1nnc(-c2ccc(Cl)cc2)n1C1CCCCC1)NN=Cc1c(O)ccc2ccccc12,0,
Cc1sc2nc(COC(=O)CNC(=O)c3ccc(F)cc3Cl)[nH]c(=O)c2c1C,6,
O=C(O)c1ccccc1-c1ccccc1C(=O)NNc1ccccc1,1,
NC(=O)c1ccc2nc(NC(=O)c3ccc(N)cc3)sc2c1,4,
CCCC1CCC2(CC1)CCC2OC(=S)NCc1cccc(F)c1 (stereo not drawn),-5,
CCC(C)N(C(=O)Cn1nc(Cc2ccncc2)c2ccccc2c1=O)C(C)CC (stereo not drawn),4,
S=C(Nc1ccc(Cl)c(Cl)c1)Nc1nnc(-c2ccncc2)s1,1,
Cc1ccc(OCC(O)Cn2c(=N)n(CCN3CCCCC3)c3ccccc32)cc1 (stereo not drawn),9,
O=C(NNc1cc(Cl)ccc1Cl)C1CCC1,91*,TbREL1 confirm=1
CC(NCC(O)COc1ccc2ccccc2c1)c1ccccc1 (stereo not drawn),14*,TbREL1 confirm=14*
COc1ccccc1-c1c(C)nn2c(N3CCC(C)CC3)cc(C)nc12,-1,
O=C1C(C=NCc2cccnc2)=C(O)c2ccccc21,2,
O=C(COc1c(Cl)cc(Cl)cc1Cl)N/N=C/c1ccc[nH]1,-3,
C#CCNC(=O)C[C@H]1C[C@@]2(C(=O)OCC)CCCC3=C2N(CCC3)C1=O,5,
O=C(O)c1ccc(S(=O)(=O)c2ccc3c(c2)C(=O)N(CC2CCCO2)C3=O)cc1 (stereo not drawn),1,
C#CCOCCOCCOCCNc1nc(N2CCN(C(=O)[C@H]([C@@H](C)CC)n3cc([C@@H](N)CC(C)C)nn3)CC2)nc(N2CCN(C(=O)[C@H]([C@@H](C)CC)n3cc([C@@H](N)CC(C)C)nn3)CC2)n1,11*,TbREL1 confirm=9
CCC[C@H]1[C@@H](OC(=O)NCc2ccc(OC)cc2)CC[C@@]23CCCN2C(=O)CCC[C@@H]13,-5,
CCCN(CC1CC1)C(=O)CSc1nnc(-c2ccncc2)n1-c1ccc(OC)cc1,-4,
O=C(c1ccccc1)c1c[nH]cc1-c1ccccc1,-1,
O=C1CC(N2CCOCC2)=NC(=O)N1c1ccc(Br)cc1,0,
c1cc(-c2nnc3n2N=C(c2ccc4c(c2)OCO4)CS3)ccn1,3,
Cc1ccc2nc(-c3ccc(NC(=O)CSc4nnc(Cc5cccs5)n4C)cc3)sc2c1,-2,
SMILES,TbREL1 inh,others
COC(=O)C1=C(C)N(C)C(=NCc2ccc(C(F)(F)F)cc2)NC1c1ccc(C(F)(F)F)cc1 (stereo not drawn),7,
Nn1c(SCC(=O)Nc2ccc(C(=O)O)cc2)nnc1-c1ccco1,0,
Cc1cc(C(=O)NN=Cc2cccc(O)c2)n[nH]1,-1,
Cc1nnc(N=c2ssnc2Cl)o1,13*,TbREL1 confirm=20*
COc1cc(NC(=O)C2CCCN(S(=O)(=O)c3ccc(Cl)s3)C2)cc(OC)c1 (stereo not drawn),0,
O=C(O)c1ccccc1-c1ccc(C=c2sc3nc4cc(Br)cnc4n3c2=O)o1,45*,TbREL1 confirm=48*
O=C(NCc1ccco1)C1CCCN(S(=O)(=O)c2cccs2)C1 (stereo not drawn),0,
O=C(NNS(=O)(=O)c1ccc(F)cc1F)C1Cc2c(ccc3ccccc23)O1 (stereo not drawn),3,
Cc1ccc(-c2nc3ncccn3c2NC(=O)c2ccccc2)cc1,10,
COc1cccc(/C=N/NC(=O)CNC(=O)CCc2ccccc2)c1O,1,
CN(Cc1ccccc1F)C(=O)C1CCCN(c2ncccn2)C1 (stereo not drawn),1,
COc1ccc(N)cc1C#N,-2,

# Compound activity as filed in PubChem BioAssay.
